# From the supplement of paper PMC12282887
# ± gives the standard deviation of the averaged measurements.
# How the values were obtained:
# Assay in all cases: promoter activity interaction Z-score (Lux/OD deviation from empty-vector control); higher = stronger promoter induction by the compound
# [1] = system: E. coli BW25113 acrABp lux reporter
# In short: (§1)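 Low-copy luxCDABE promoter reporters were carried by E. coli BW25113, either wild type or lacking one of three genes, grown in 40 µl LB Lennox in 384-well plates at 37°C. Each compound was run at four 1:2 dilutions in biological duplicates, with OD600 and luminescence read every 30 min for 12 h. Integration used 0–8 h for wild type and 1–9 h for deletion strains, and wells under 10% of the median growth value were removed. Luminescence normalised to growth was fitted against a control, and the Z-transformed residual is the score.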
# [2] = system: E. coli BW25113 micFp lux reporter
# In short: as §1
# [3] = system: E. coli BW25113 ompFp lux reporter
# In short: as §1
# [4] = 22.7 µg/ml, genetic background: wild type
# [5] = 22.7 µg/ml, genetic background: ΔmarA
# [6] = 22.7 µg/ml, genetic background: Δrob
# [7] = 22.7 µg/ml, genetic background: ΔsoxS
# [8] = 45.3 µg/ml, genetic background: wild type
# [9] = 45.3 µg/ml, genetic background: ΔmarA
# [10] = 45.3 µg/ml, genetic background: Δrob
# [11] = 45.3 µg/ml, genetic background: ΔsoxS
# [12] = 90.6 µg/ml, genetic background: wild type
# [13] = 90.6 µg/ml, genetic background: ΔmarA
# [14] = 90.6 µg/ml, genetic background: Δrob
# [15] = 90.6 µg/ml, genetic background: ΔsoxS
# [16] = 181.2 µg/ml, genetic background: wild type
# [17] = 181.2 µg/ml, genetic background: ΔmarA
# [18] = 181.2 µg/ml, genetic background: Δrob
# [19] = 181.2 µg/ml, genetic background: ΔsoxS
structure (smiles),measurement,setting,value
C[C@]12CCC(=O)C=C1CC[C@@H]1[C@@H]2[C@@H](O)C[C@@]2(C)[C@H]1CC[C@]2(O)C(=O)CO [Hydrocortisone],promoter activity interaction Z-score,[1]; [4],0.0762 ± 0.23
same,promoter activity interaction Z-score,[1]; [5],1.29 ± 0.12
same,promoter activity interaction Z-score,[1]; [6],0.155 ± 0.043
same,promoter activity interaction Z-score,[1]; [7],-0.247 ± 0.36
same,promoter activity interaction Z-score,[1]; [8],-0.118 ± 0.13
same,promoter activity interaction Z-score,[1]; [9],-0.299 ± 0.39
same,promoter activity interaction Z-score,[1]; [10],-0.0995 ± 0.075
same,promoter activity interaction Z-score,[1]; [11],-0.18 ± 0.021
same,promoter activity interaction Z-score,[1]; [12],-0.0327 ± 0.25
same,promoter activity interaction Z-score,[1]; [13],0.944 ± 0.81
same,promoter activity interaction Z-score,[1]; [14],-0.203 ± 0.1
same,promoter activity interaction Z-score,[1]; [15],-0.563 ± 0.76
same,promoter activity interaction Z-score,[1]; [16],-0.103 ± 0.25
same,promoter activity interaction Z-score,[1]; [17],0.322 ± 0.17
same,promoter activity interaction Z-score,[1]; [18],-0.0446 ± 0.063
same,promoter activity interaction Z-score,[1]; [19],-0.63 ± 0.4
same,promoter activity interaction Z-score,[2]; [4],-0.121 ± 0.17
same,promoter activity interaction Z-score,[2]; [5],-0.0598 ± 0.096
same,promoter activity interaction Z-score,[2]; [6],0.0274 ± 0.19
same,promoter activity interaction Z-score,[2]; [7],-0.338 ± 0.18
same,promoter activity interaction Z-score,[2]; [8],-0.199 ± 0.022
same,promoter activity interaction Z-score,[2]; [9],-0.00993 ± 0.17
same,promoter activity interaction Z-score,[2]; [10],-0.112 ± 0.071
same,promoter activity interaction Z-score,[2]; [11],-0.292 ± 0.17
same,promoter activity interaction Z-score,[2]; [12],-0.0486 ± 0.33
same,promoter activity interaction Z-score,[2]; [13],0.0152 ± 0.072
same,promoter activity interaction Z-score,[2]; [14],-0.0859 ± 0.072
same,promoter activity interaction Z-score,[2]; [15],-0.443 ± 0.012
same,promoter activity interaction Z-score,[2]; [16],-0.162 ± 0.41
same,promoter activity interaction Z-score,[2]; [17],0.0829 ± 0.11
same,promoter activity interaction Z-score,[2]; [18],0.0154 ± 0.043
same,promoter activity interaction Z-score,[2]; [19],-0.487 ± 0.11
same,promoter activity interaction Z-score,[3]; [4],-0.318 ± 0.33
same,promoter activity interaction Z-score,[3]; [5],-1.05 ± 0.19
same,promoter activity interaction Z-score,[3]; [6],-0.188 ± 0.34
same,promoter activity interaction Z-score,[3]; [7],-0.146 ± 0.36
same,promoter activity interaction Z-score,[3]; [8],-0.51 ± 0.41
same,promoter activity interaction Z-score,[3]; [9],-0.8954 ± 0.0059
same,promoter activity interaction Z-score,[3]; [10],-0.15 ± 0.053
same,promoter activity interaction Z-score,[3]; [11],-0.152 ± 0.059
same,promoter activity interaction Z-score,[3]; [12],-0.587 ± 0.064
same,promoter activity interaction Z-score,[3]; [13],-0.994 ± 0.16
same,promoter activity interaction Z-score,[3]; [14],-0.657 ± 0.24
same,promoter activity interaction Z-score,[3]; [15],-1.03 ± 0.14
same,promoter activity interaction Z-score,[3]; [16],-0.507 ± 0.061
same,promoter activity interaction Z-score,[3]; [17],-0.698 ± 0.09
same,promoter activity interaction Z-score,[3]; [18],-0.507 ± 0.34
same,promoter activity interaction Z-score,[3]; [19],-0.928 ± 0.4
